This is a sample that favours compounds with a hit; in the whole collection about 22% have one here.
CYP2C9 activ – human CYP2C9 activators, primary screen, biochemical, luminescence | Cytochrome P450 2C9 (Homo sapiens), P11712 | recombinant CYP2C9, luciferin-H conversion; hits give high values; factor 1 = untreated enzyme, 0 = blocked | activation factor at 5 µM | hit rate 1.4% among 96,000 | AID 1024, 2008;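 active means activation factor of 2 or more for CYP2C9 at a 5 µM dose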;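 further: 0 = sulfaphenazole-blocked wells and 1 = vehicle-only wells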
CYP2C19 inh – blockers of cytochrome P450 2C19 activity – biochemical, luminescence, ADME assay, primary screen | CYP2C19 Supersomes, luciferin-H EGE luminescence, 30 min | inhibition, % at 5 µM | hit rate 21% among 96,000;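 active means CYP2C19 inhibition above a set limit at 5 µM in the primary screen, cut at about 50% in these data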;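 further: plate controls were negative control wells for no effect and 2.5 mM tranylcypromine positive control for full effect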
Target sequence (P33261 whole entry, looked up): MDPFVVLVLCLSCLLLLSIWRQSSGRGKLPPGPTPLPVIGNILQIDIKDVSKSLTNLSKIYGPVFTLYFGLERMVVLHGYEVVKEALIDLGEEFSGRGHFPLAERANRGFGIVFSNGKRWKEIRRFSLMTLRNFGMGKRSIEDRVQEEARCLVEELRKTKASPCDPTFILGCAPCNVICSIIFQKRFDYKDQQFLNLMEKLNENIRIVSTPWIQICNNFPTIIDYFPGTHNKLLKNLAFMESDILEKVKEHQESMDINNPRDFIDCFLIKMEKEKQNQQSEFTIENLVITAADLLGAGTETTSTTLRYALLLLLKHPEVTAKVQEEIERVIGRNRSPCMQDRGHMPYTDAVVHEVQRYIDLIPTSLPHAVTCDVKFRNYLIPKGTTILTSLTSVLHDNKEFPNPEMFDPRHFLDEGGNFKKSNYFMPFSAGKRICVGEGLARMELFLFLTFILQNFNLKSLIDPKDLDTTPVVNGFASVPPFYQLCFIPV
CYP2C9 inh – blockers of cytochrome P450 2C9 activity – biochemical, luminescence, ADME assay, primary screen; P11712; CYP2C9 Supersomes, luciferin-H conversion; inhibition, % at 5 µM; hit rate 20% among 96,000; AID 777, 2007;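 active means blocking of liver enzyme CYP2C9 beyond about 50% at 5 µM, limit read from the data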
Measles CPE – compounds protecting cells from measles virus cytopathic effect, primary screen, measles RdRp inhibitor project, single point, MLSMR library, absorbance; hit rate 1.5% among 140,000; Measles virus-infected cells, CPE protection; protection (pct of control), % at 4 µM; in the data active means protection mostly above about 24%, no sharp cut-off; inactive means mostly below about 26%
CYP2C19 activ – human CYP2C19 activators, primary screen, biochemical, luminescence; recombinant CYP2C19, luciferin-H EGE luminescence; hits give high values; 0 = fully inhibited enzyme, 1 = untreated enzyme; activation factor at 5 µM; 96,000 tested, under 10 active; AID 1025, 2008;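 active means activation factor of at least 2 at 5 µM in the primary screen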;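 further: 0 = wells with 2.5 mM tranylcypromine and 1 = vehicle-only wells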
* = called active by the depositor; nt = no result shown.

SMILES | CYP2C9 activ | CYP2C19 inh | CYP2C9 inh | Measles CPE | CYP2C19 activ
COc1ccc(Cl)cc1S(=O)(=O)N1CCN(Cc2ccc3c(c2)OCO3)CC1 | 0.7 | 73.8* | 30.3 | 6.4 | 0.3
O=C(COC(=O)c1ccccn1)c1ccc(Br)cc1 | 0.9 | 56.9* | 12.6 | 2.7 | 0.4
O=C(COc1ccc(Br)cc1CNCCCN1CCOCC1)Nc1ccccc1 | nt | nt | nt | -0.1 | nt
O=C(Nc1ccc(N2CCN(C(=O)c3ccc(Cl)cc3)CC2)cc1)c1ccc(Br)o1 | 0.4 | 32.5 | 56.7* | -0.5 | 0.7
COc1ccc(C(=O)Nc2ccc(-c3ccc(C)o3)cc2)cc1S(=O)(=O)N1CCOCC1 | 0.6 | 29.7 | 35.2 | 4.6 | 0.7
O=C(COc1ccc(Cl)cc1)NC1CCSC1=O (centres undefined) | 0.7 | 65.4* | 26.4 | 6.6 | 0.3
O=C(CSCc1cccc(F)c1)N1CCN(c2ccccc2)CC1 | 0.4 | 52.0* | 57.7* | 18.4 | 0.5
Cc1cc2c(ncn2C(C)C)c(N)c1C | 1 | 48.5 | -2.6 | 0.4 | 0.5
CCOC(=O)c1c(CN(C)C)oc2cc(CN(C)C)c(O)c(CSc3ccccc3)c12 | 0.8 | 92.4* | 15.3 | 7.2 | 0.1
O=C(NC1=NCCS1)c1ccc(Cl)c(S(=O)(=O)N2CCCCC2)c1 | 0.6 | 43.3 | 36.3 | 13.1 | 0.6
Cc1ccccc1C(=O)N/N=C/c1ccc(Sc2ccccn2)o1 | nt | nt | nt | 7.7 | nt
Cc1cnc(C(=O)OCC(=O)N2c3ccccc3NC(=O)C2(C)C)cn1 | 1 | -2.0 | -3.3 | 5.5 | 1
COc1ccc(S(=O)(=O)NCCSC(C)(C)C)cc1Cl | 2.9* | 32.3 | -191.0 | 20.3 | 0.7
O=C(NCCCN1CCCC1=O)c1ccc2c(c1)ncn2C1CCCCC1 | nt | nt | nt | 41.3* | nt
Cn1c(N=NC(=O)c2ccccc2)c(O)c2ccccc21 | nt | nt | nt | 4.8 | nt
Cc1nonc1NC(=O)CSc1ccc(-c2ccccc2)nn1 | 0.4 | 49.5 | 63.6* | 4.1 | 0.5
Cc1cc(C(=O)NCc2ccccc2)no1 | 0.9 | 0.4 | 8.2 | 3.6 | 1
Cc1cc(C)cc(C(=O)NCC(=O)OCC(=O)N(C)C2CCS(=O)(=O)C2)c1 (centres undefined) | nt | nt | nt | 3.3 | nt
Cc1c(O)ccc(/C(Cc2ccc3ccccc3n2)=N\O)c1O | 0.1 | 66.5* | 88.5* | 3.8 | 0.3
CS(=O)(=O)N(CC(=O)NCC1CCCO1)c1ccc(F)c(Cl)c1 (centres undefined) | 1 | 60.0* | 3.6 | 6.3 | 0.4
O=C(Nc1ccccc1-c1nnc(SCc2ccc(Cl)cc2)o1)c1ccccc1 | 0.3 | -3.3 | 69.6* | 21.2 | 1
Cc1nn(Cc2ccccc2Cl)c2sc(C(=O)NCCCn3ccnc3)cc12 | 0 | 89.9* | 99.9* | 7.3 | 0.1
COc1ccc(-c2cc(C(=O)N/N=C/c3sccc3C)c3ccccc3n2)c(OC)c1 | 0.1 | 65.3* | 87.8* | 4.8 | 0.3
COc1cc(S(=O)(=O)N2CCC(c3nc4ccccc4s3)CC2)ccc1S(=O)(=O)NC1CCCC1 | nt | nt | nt | 10.2 | nt
O=C(N/N=C/c1cccnc1)C(O)c1ccccc1 (centres undefined) | nt | nt | nt | 15.0 | nt
SMILES | CYP2C9 activ | CYP2C19 inh | CYP2C9 inh | Measles CPE | CYP2C19 activ
Cc1ccccc1C(OCCN(C(C)C)C(C)C)c1ccccc1 (centres undefined) | nt | nt | nt | 22.6 | nt
COc1ccccc1N(CC(=O)Nc1ccc2c(c1)OCCO2)S(C)(=O)=O | 0.7 | -2.2 | 30.7 | 5.3 | 1
O=C(C1CCCN(S(=O)(=O)c2cccc3cccnc23)C1)N1CCN(c2ccccc2F)CC1 (centres undefined) | 0.6 | 87.8* | 42.7 | 4.2 | 0.1
COC(=O)c1ccccc1NC(=O)CSc1nnc(COc2cccc(OC)c2)n1C | 0.8 | 31.7 | 24.7 | 4.9 | 0.7
O=C(Cc1cccs1)Nc1ccccc1NC(=O)Cc1cccs1 | 0.7 | 50.6* | 27.8 | 6.8 | 0.5
Cc1noc(C)c1C(=O)OCC(=O)c1c[nH]c2ccccc12 | 0.1 | 90.8* | 88.0* | 10.5 | 0.1
CN(CC(=O)O)S(=O)(=O)c1cc(Cl)ccc1Cl | 1 | 6.0 | -1.0 | 4.9 | 0.9
Cc1ccc(NC(=S)N2CCN(C3CCCCC3)CC2)cc1 | 1 | 10.3 | 2.4 | 3.6 | 0.9

Bioassay records: PubChem BioAssay, several laboratories
